Mtb betalactam: beta-lactam sensitization of Mtb H37Rv; M. tuberculosis H37Rv growth with meropenem, percent inhibition; AID 434955; inhibition, % at 25 µM; actives 0.27% (n = 330,000); call rule not given here;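 further: growth measured after seven days incubation then overnight dye step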
RN4220 kill: S. aureus RN4220 growth inhibition. OD600, 16 h. inhibition, % (no concentration beside the values). actives 0.33% (n = 330,000); in the data active means inhibition above about 85%
3CLpro inhibitor: SARS-CoV 3CLpro protease inhibition; P0C6X7; recombinant SARS-CoV 3CLpro, quenched FRET peptide cleavage; inhibition, % at 6 µM; actives 0.14% (n = 290,000); AID 1706; in the data active means inhibition above about 12%
MazEF act: increases E. coli MazEF RNase cleavage of RNA. AID 504720. activation, % at 20 µM. P0AE70. actives 0.32% (n = 350,000). FAM/BHQ RNA-DNA oligo cleavage fluorescence, 5 h; in the data active means activation above about 50%
Target sequence (P0AE70 whole entry, looked up): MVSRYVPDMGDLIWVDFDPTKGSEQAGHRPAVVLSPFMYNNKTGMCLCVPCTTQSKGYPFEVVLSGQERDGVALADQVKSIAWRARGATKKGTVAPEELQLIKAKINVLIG
CCHFV vOTU inh: blocks the CCHF virus ovarian tumor domain protease; inhibition, % at 11.5 µM; actives 0.55% (n = 370,000); AID 651958; CCHFV vOTU protease, Pep-AMC fluorescence; in the data active means inhibition above about 30%
ugtP null kill: compounds lethal to S. aureus RN4220 ugtP deletion mutant; actives 0.54% (n = 330,000); growth inhibition, % (test concentration not listed); OD600 growth, 16 h; AID 1259309; in the data active means growth inhibition above about 68%
A number is an active result; - = inactive; . = no result shown. An excerpt weighted towards active compounds, which were near 1.3% of everything screened.

SMILES	Mtb betalactam	RN4220 kill	3CLpro inhibitor	MazEF act	CCHFV vOTU inh	ugtP null kill
CCC(=O)N(Cc1ccco1)c1nc(-c2ccccc2)cs1	-	-	-	-	-	-
COc1ccc(N2C(=O)CC(Sc3ncn[nH]3)C2=O)c(OC)c1 (configuration not stated)	-	-	-	-	55	-
COc1cc(O)c(CC=C(C)C)c(O)c1C(=O)CCc1ccc(O)cc1	-	-	.	-	-	92
CCN(CC)S(=O)(=O)c1ccc(C(=O)/C=C/c2ccc(-c3ccc([N+](=O)[O-])cc3)o2)cc1	-	-	-	298	-	-
CC(C)(NO)C(=NO)c1ccc(Br)cc1	.	-	.	.	.	-
O=C(Cc1ccccc1)NC(c1ccccc1)P(=O)(O)CO (configuration not stated)	.	-	.	.	.	-
CCCCN(C(=O)CCC(=O)Nc1cc(C)on1)C(C(=O)NC1CCCC1)c1ccc(OCC)cc1 (configuration not stated)	-	-	-	-	37	-
COC1C=CO[C@@]2(C)Oc3c(C)c(O)c4c(O)c(c(C=NN5CCN(C6CCCC6)CC5)c(O)c4c3C2=O)NC(=O)C(C)=CC=CC(C)C(O)C(C)C(O)C(C)C(OC(C)=O)C1C (some centres not stated)	.	99	.	.	.	98
CCCCCC[n+]1c(-c2ccccc2)csc1Nc1ccccc1	-	-	-	-	-	88
CC1CN(C(C)CO)C(=O)c2cccc(NS(=O)(=O)c3cccs3)c2OC1CN(C)Cc1ccncc1 (configuration not stated)	.	-	.	.	.	-
CCCC(CN1CCCC1CN1C(N)=NCC1Cc1ccccc1)N1CC(C(C)CC)N(CCc2ccc(Cl)c(Cl)c2)C1=N (configuration not stated)	.	101	.	.	.	100
COc1ccc(C2C3C(=O)N(C(C)(C)C)C(=O)C3[C@]3(Cc4ccc(Cl)cc4)C(=O)N(c4ccc(C)cc4)C(=O)N23)cc1 (some centres not stated)	.	-	.	.	.	-
O=C(NN1C(=O)c2ccccc2NC1c1ccc([N+](=O)[O-])o1)c1ccc(Br)cc1 (configuration not stated)	-	-	-	64	-	-
CC(C(=O)CC(=O)OC(C)(C)C)C(O)c1ccccc1 (configuration not stated)	.	-	.	.	.	-
Cc1cc(C)cc(C(=O)NC(=S)Nc2ccc(Cc3ccncc3)cc2)c1	-	-	-	-	-	87
O=C(c1cccs1)N(Cc1ccco1)c1nc(-c2ccc(F)cc2)cs1	-	-	-	-	-	92
CC1=CSC(=C(C#N)C(=O)N2CCOCC2)N1c1ccccc1	.	-	.	.	.	-
O=C1C(Nc2ccc(O)cc2)=C/C(=N/S(=O)(=O)c2cccs2)c2ccccc21	.	.	-	-	108	.
CC(C)CC1CN=C(Nc2ccccc2)N1CC1CCCCC1 (configuration not stated)	.	-	.	.	.	-
CC(C)[C@@H]1CN=C(N)N1C[C@@H]1CCCN1C[C@H](C)N1C[C@@H](Cc2ccccc2)N(CCc2ccc(Cl)c(Cl)c2)C1=N	-	101	.	-	.	100
Nc1c(C(=O)Nc2ccc(S(=O)(=O)N3CCCC3)cc2)sc2nc3ccc(OC(F)(F)F)cc3cc12	-	-	-	402	.	-
CC(=O)CC1c2cc(C(F)(F)F)ccc2S(=O)(=O)N1C1CCCCC1 (configuration not stated)	.	-	.	.	.	-
CN1/C(=C\C(=O)Nc2ccc(Cl)cc2)C(C)(C)c2ccccc21	-	94	-	-	-	97
Cc1occc(=O)c1OC(=O)Nc1ccc(Cl)c(Cl)c1	-	99	-	-	-	99
O=C(O)Cn1cc(C=c2sc3nc4ccccc4n3c2=O)c2ccccc21	.	-	.	.	.	-
SMILES	Mtb betalactam	RN4220 kill	3CLpro inhibitor	MazEF act	CCHFV vOTU inh	ugtP null kill
CCOC(=O)CSc1nc2sc(C)c(C)c2c(=O)n1C	-	-	-	-	-	-
C#CCOCCOCCOCCNc1nc(N2CCN(C(=O)C(CCCCN)n3cc(C(N)CC(C)C)nn3)CC2)nc(N2CCN(C(=O)C(Cc3ccc(O)cc3)n3cc(C(N)CC(C)C)nn3)CC2)n1 (configuration not stated)	.	-	.	.	.	-
CCN(CC)C(=S)SSC(=S)N(CC)CC	-	-	-	-	-	99
Cc1ccc(/C=C(\C#N)C(=O)NCC2CCCO2)o1 (configuration not stated)	-	-	-	-	-	-
Cc1cc(C)cc(C(=O)NC(=S)Nc2ccc3c(c2)OCCO3)c1	-	-	-	-	-	93
COC(=O)CC1c2cc(C(F)(F)F)ccc2S(=O)(=O)N1C1CCCCC1 (configuration not stated)	.	-	.	.	.	-
CCC(C)C1CNC(=S)N1CCc1cccc2ccccc12 (configuration not stated)	.	-	.	.	.	-
COc1ccc(C=NN2CCN(C3c4ccccc4-c4ccccc43)CC2)cc1OC	.	-	.	.	.	-
OCCNc1c2ccccc2nc2c(F)c(F)c(F)c(F)c12	-	-	-	-	-	-

Compound activity: PubChem, several laboratories
